Structures can show the parent of a compound that is named as a salt.
tested on: Staphylococcus aureus Sa2 (MRSA, cystic fibrosis isolate); test: growth reduction vs untreated control (viable cell count); higher = stronger antibacterial activity; extreme values may be limits of the assay; settings: 0.1 mM; 24 h
Procedure: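 Single-dose screen of the MedChem Express Drug Repurposing Library (0.1 mM, 1% DMSO) against planktonic MRSA S. aureus Sa2 (CF isolate) in TSB in 96-well plates, 37 °C aerobic, 24 h. Assays were run in triplicate and repeated twice.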

| Structure (SMILES) | growth reduction [%] |
| --- | --- |
| Nc1ccc2cc3ccc(N)cc3nc2c1 [Proflavine (hemisulfate)] | 100 |
| O=C(O)C1(c2ccc(-c3ccc(Cl)c(Cl)c3)c(F)c2)CC1 [Itanapraced] | 100 |
| CCCCCCCCOc1ccccc1C(=O)Nc1ccc(C(=O)OCC[N+](C)(CC)CC)cc1 [Otilonium (bromide)] | 100 |
| COc1cccc2c1c(O)c(C(=O)N(C)c1ccc(C(F)(F)F)cc1)c(=O)n2C [Tasquinimod] | 98 |
| COc1cc(NCc2ccc3nc(N)nc(N)c3c2C)cc(OC)c1OC [Trimetrexate] | 100 |
| O=C1NCCN1CCN1CCC(c2cn(-c3ccc(F)cc3)c3ccc(Cl)cc23)CC1 [Sertindole] | 97 |
| CN1CCCC(CC2c3ccccc3Sc3ccccc32)C1 (configuration not stated) [Metixene hydrochloride hydrate] | 100 |
| Oc1c(Br)cc(Br)c2cccnc12 [Broxyquinoline] | 100 |
| CSc1ccc2c(c1)N(CCC1CCCCN1C)c1ccccc1S2 (configuration not stated) [Thioridazine (hydrochloride)] | 100 |
| CC(C)(C)Cn1c(N)nc2ccc(-c3[nH]c(C(C)(C)C)nc3-c3ccc(F)cc3)nc21 [Ralimetinib dimesylate] | 97 |
| O/N=c1\cc(-c2cc3sccc3cn2)oc2ccc(CCCN3CCOCC3)cc12 [Foliglurax (monohydrochloride)] | 100 |
| C=C[C@@H]1C[C@]1(NC(=O)[C@@H]1C[C@@H]2CN1C(=O)[C@H](C(C)(C)C)NC(=O)O[C@@H]1C[C@H]1CCCCCc1nc3ccc(OC)cc3nc1O2)C(=O)NS(=O)(=O)C1CC1 [Grazoprevir hydrate] | 100 |
